Data taken from ChEMBL document CHEMBL3988442, “University of Dundee, Small-Polar-MMV Screening Library” (2021).
Hit rate of the full screen: of about 48,000 compounds, about 13,000 (27%) showed an effect of 50% or more. This is one part of the list.

system: Wolbachia pipientis; experiment: Anti-Wolbachia Cell-Based Screen; type: functional; design: scale not given: in the data most compounds retested in dose-response had high values; details: 5 µM

In order of rising “Percent Effect” value:
1. Cc1ccc(C)c(OCc2cc(C(=O)N(C)CC(O)CO)no2)c1 (stereo not given)  -202.7%
2. Cc1nc(S(=O)(=O)NCCC(=O)NCc2ccc(C#N)cc2)cn1C  -22.12%
3. CCN(CC1CCCO1)C(=O)Nc1cccc(N2CCOCC2)c1 (stereo not given)  -20.72%
4. Cc1ccc(C(=O)N2C[C@H]3CC[C@@H]2CN(S(=O)(=O)N(C)C)C3)c(O)c1  -19.11%
5. Cc1cnn(CCC(=O)Nc2cccnc2N2CCC(CO)CC2)c1  -13.92%
6. CNC(=O)c1nc2c(s1)CCN(C(=O)c1cccnc1)CC2.O=C(O)C(F)(F)F  -13.23%
7. COc1cccc2c1OCC(C(=O)NCc1nc3c(s1)CCCC3)C2 (stereo not given)  -11.26%
8. O=C(NC1CC1)[C@H]1C[C@H]2OCC[C@H]2N(CC2CC2)C1.O=C(O)C(F)(F)F  -11.18%
9. CN(Cc1nc(-c2cccnc2)no1)C(=O)c1cnc2n1CCCC2  -9.583%
10. CSCC(=O)NC1CCN(C(C)c2ccccc2)CC1 (stereo not given)  -9.489%
11. CCCn1nccc1C(=O)N1CCCN(CCCc2ccccc2)CC1  -7.679%
12. CCCC(=O)Nc1ccc(CC(=O)N(CC)CC2CCCCO2)cc1 (stereo not given)  -7.616%
13. CCN(CC1CCCO1)C(=O)Nc1cc(C(=O)OC)ccc1F (stereo not given)  -7.432%
14. O=C(N[C@@H]1CN(c2ncccn2)C[C@@H]2CCCO[C@@H]21)c1ccncc1.O=C(O)C(F)(F)F.O=C(O)C(F)(F)F  -5.975%
15. Cn1cc(CN2C[C@@H]3CCCO[C@@H]3[C@H](NC(=O)CC3CC3)C2)cn1.O=C(O)C(F)(F)F  -5.365%
16. Cc1ccc(CN2C[C@@H]3CCCO[C@@H]3[C@H](NS(C)(=O)=O)C2)o1.O=C(O)C(F)(F)F  -4.883%
17. Cc1nc(CCCNC(=O)C2CC(=O)N(C(C)(C)C)C2)sc1C (stereo not given)  -4.767%
18. CCNC(=O)N1CCCC(c2noc(CC)n2)C1 (stereo not given)  -3.898%
19. Cn1c(CN2CCCC(Cn3cc(CCO)nn3)C2)cc2ccccc21 (stereo not given)  -3.517%
20. CCc1ocnc1C(=O)N1CCC(n2cc(-c3ccsc3)nn2)CC1  -3.384%
21. Cc1ccc(C)c(-n2ccc3nc(N4CCCC4)ncc3c2=O)c1  -2.601%
22. O=C(N[C@@H]1CN(Cc2ccccc2)C[C@@H]2CCCO[C@@H]21)C1CC1.O=C(O)C(F)(F)F  -2.249%
23. COc1ccc(CNC(=O)NCc2nc(C)c(C)s2)cn1  -2.055%
24. O=C(c1ccc(N2CCCC2)nn1)N1CCCc2cc(F)c(F)cc21  -2.029%
25. CCN(CC1CCCO1)C(=O)Nc1ccc(F)cc1OC (stereo not given)  -0.9971%
26. CCOCCCC(=O)NC1CCN(C(C)c2ccccc2)CC1 (stereo not given)  -0.8786%
27. CC(C)CC(=O)N[C@H](C)c1c(-c2ccc(Cl)cc2)noc1C(=O)O.Cl  -0.2726%
28. COc1cc(N2CCC3(CCCN3Cc3cnn(C)c3)CC2)ncn1.O=C(O)C(F)(F)F  0.3231%
29. CCN(CC1CCCCO1)C(=O)CCNC(=O)c1ccccc1F (stereo not given)  0.5335%
30. CCc1nc(C2CCCN(C(=O)CN(C)S(C)(=O)=O)C2)no1 (stereo not given)  1.006%
31. CCN(CC1CCCO1)C(=O)Nc1cc(OC)c(OC)cc1C (stereo not given)  1.885%
32. CC(C)OCCC(=O)N(C)CCCc1cc(-c2ccccc2)no1  2.535%
33. COc1cccc(-n2nnc(C(=O)N3CCNC(=O)C3)c2C)c1  2.603%
34. O=C(CN1CCCC(c2ccn[nH]2)C1)Nc1nc2c(s1)CCCC2 (stereo not given)  3.48%
35. CCOC(C)c1noc(CN(C)C(=O)c2cc3ccccn3c2)n1 (stereo not given)  5.368%
36. CC1CCc2nc(NC(=O)CN(C)C(=O)c3ccco3)sc2C1 (stereo not given)  6.016%
37. COCCN(CC1CCCO1)C(=O)CCNC(=O)c1ccccc1F (stereo not given)  6.163%
38. CCc1nc(C2CCCN(C(=O)c3c[nH]c(C(C)C)n3)C2)no1 (stereo not given)  7.02%
39. CCc1nc(C2CCCN(C(=O)C3=NN(C(C)C)C(=O)CC3)C2)no1 (stereo not given)  7.741%
40. COc1ccc2nnc(CCCC(=O)NCCC3=CCCCC3)n2n1  8.382%
41. Cc1ccc2cc(C3(O)CCN(C(=O)CSC(C)C)CC3)ccc2n1  8.492%
42. Cl.O=C(Nc1cccc(CNCc2csc(Br)c2)c1)C1CC1  8.664%
43. COc1ccc2nnc(CCCC(=O)NCc3cccn3C)n2n1  11.78%
44. CN(C)c1ccc(CCCNC(=O)Nc2ccc(C#N)cc2)cc1  14.16%
45. O=C1OCCN1CCNc1ncc2c(n1)CCN2c1ccccc1  15.29%
46. CCN(CC1CCCO1)C(=O)CSCC(=O)Nc1ccc(C)cc1 (stereo not given)  18.9%
47. COC[C@@H]1CC[C@H]2[C@H](CCN2S(=O)(=O)Cc2ccccc2)O1  24.17%
48. Cc1noc(C)c1CN1C[C@@H]2CCCO[C@@H]2[C@H](Nc2ccccn2)C1.O=C(O)C(F)(F)F.O=C(O)C(F)(F)F  91.6%
49. Cc1ccc(N[C@@H]2CN(Cc3cc(C)on3)C[C@@H]3CCCO[C@@H]32)nn1.O=C(O)C(F)(F)F.O=C(O)C(F)(F)F  92.65%
50. CCN(CC1CCCO1)C(=O)NCCNC(=O)c1ccccc1F (stereo not given)  93.7%
51. CCN(CC1CCCO1)C(=O)Nc1cc(C(N)=O)ccc1OC (stereo not given)  103.2%
52. CCN(CC1CCCO1)C(=O)Nc1cccc(Cl)c1OC (stereo not given)  103.8%
53. COc1ccc2nnc(CCC(=O)Nc3nc4c(s3)CCCCC4)n2n1  106.8%
54. CCc1nc(C2CCCN(C(=O)NC3CC3)C2)no1 (stereo not given)  109.2%
55. CCN(CC1CCCO1)C(=O)Nc1cc(C)ccc1S(C)(=O)=O (stereo not given)  111.7%
56. CC1CCN(CC(=O)NC2CCN(C(C)c3ccccc3)CC2)CC1.Cl (stereo not given)  112.7%
57. CCc1nc(C2CCCN(C(=O)C(C)(C)NS(C)(=O)=O)C2)no1 (stereo not given)  113.6%
58. Cc1cccc(CN2C[C@@H]3CCCO[C@@H]3[C@H](Nc3ccccn3)C2)n1  113.7%
59. COc1ccc2nnc(CCCC(=O)Nc3nc4c(s3)CCC4)n2n1  114%
60. CCN(CC1CCCO1)C(=O)Nc1ccc(OC)c(C)c1 (stereo not given)  118.7%
61. COc1ccc2nnc(CCC(=O)Nc3nc(C)c(C)s3)n2n1  119%
62. COc1ccc2nnc(CCC(=O)Nc3nc4c(s3)CCC4)n2n1  122.5%
63. CCc1nc(C2CCCN(C(=O)CC3CCOCC3)C2)no1 (stereo not given)  122.8%
64. CCc1nc(C2CCCN(C(=O)NC(C)C)C2)no1 (stereo not given)  123.4%
65. COc1ccc2nnc(CCC(=O)Nc3nc4c(s3)CCCC4)n2n1  139.1%
